Calls of active or inactive are those of the source.

Assay [1] relates to Plasmodium falciparum Sir2 (PF13_0152, Sir2A). The assay is described as follows: Plasmodium falciparum Sir2A binding compounds – biochemical, small-molecule microarray, 635 nm fluorescence, primary screen (AID 1098).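 Note: score merges spot fluorescence intensity with its signal-to-noise ratio.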 To be noted: fluorescence 635 nm, higher = more signal.
A short description of assay [2]: probe aDKK1 binding to arrayed compounds – biochemical, biotinylated probe, 635/667 nm fluorescence, primary screen (AID 1099).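 Note: score merges 667nm spot fluorescence with signal to noise across triplicate slides; reference of the scale not given here.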 The conditions noted are these: small-molecule microarray, higher = more signal.
Assay [3] is described as follows: probe aCHRDL2 binding to arrayed compounds – biochemical, biotinylated probe, 635/667 nm fluorescence, primary screen (AID 1100). To be noted: small-molecule microarray, higher = more signal.
Assay [4] can be described thus: change in splice reporter luminescence, either direction, cell-based, HEK293, spliceosome inhibition project, primary screen (AID 1101).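 Note: HEK293 cells carrying a splicing-competent luciferase reporter gene; test concentration not given here.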 To be noted: HEK293 splicing luciferase reporter, 24 h, higher = more signal, called active from +8 up or from −8 down. In general terms: In a reporter assay the amount or activity of a reporter protein is the signal.
Assay [5] deals with Fibroblast growth factor 10 (Homo sapiens) (UniProt O15520). The assay is described as follows: compounds binding fibroblast growth factor 10 – biochemical, small-molecule microarray, 635 nm fluorescence, primary screen (AID 1102). The conditions noted are these: FGF10 binding, fluorescence 635 nm, higher = more signal.
Fibroblast growth factor 10 (Homo sapiens), sequence (O15520 whole entry, looked up): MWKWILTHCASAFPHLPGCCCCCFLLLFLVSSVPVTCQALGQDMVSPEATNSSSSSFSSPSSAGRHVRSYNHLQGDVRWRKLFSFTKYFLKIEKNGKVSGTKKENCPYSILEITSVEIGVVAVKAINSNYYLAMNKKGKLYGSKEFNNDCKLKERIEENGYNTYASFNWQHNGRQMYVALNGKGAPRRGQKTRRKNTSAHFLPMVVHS
The subject of assay [6] is glycogen synthase kinase-3 (GSK3A per assay name; protocol says GSK3B). The assay is described as follows: compounds binding glycogen synthase kinase-3 – biochemical, small-molecule microarray, 635 nm fluorescence, GSK3A, primary screen (AID 1103). Note: the record names both GSK3A and GSK3B. To be noted: fluorescence 635 nm, higher = more signal.
Assay [7] addresses Epidermal growth factor receptor (Homo sapiens) (UniProt P00533). The assay is described as follows: compounds binding epidermal growth factor receptor – biochemical, small-molecule microarray, 635 nm fluorescence, primary screen (AID 1104).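 Note: score merges 667 nm emission intensity with spot signal to noise over triplicate slides.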 The conditions noted are these: EGFR binding, higher = more signal.
Assay [8] concerns the target Follistatin-related protein 3 (Homo sapiens) (UniProt O95633). The assay is described as follows: compounds binding follistatin-related protein 3 – biochemical, small-molecule microarray, 635 nm fluorescence, primary screen (AID 1105).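 Note: score merges emission near 667 nm and signal to noise per printed spot across three slides.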 To be noted: FSTL3 binding, higher = more signal.
Assay [9] has as its target Dickkopf-related protein 1 (Homo sapiens) (UniProt O94907). The assay is described as follows: small molecules binding DKK1 protein – biochemical, small-molecule microarray, 635 nm fluorescence scan, primary screen (AID 1106).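 Note: score merges emission near 667 nm with signal to noise over three replicate slides.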 To be noted: higher = more signal.
For assay [10], the system named is Inhibin beta A chain (activin A). The assay is described as follows: small molecules binding activin A – biochemical, small-molecule microarray, 635 nm fluorescence scan, primary screen (AID 1107).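 Note: mouse activin A protein probed at 4.33 µg/mL on printed slides; score merges bound-protein fluorescence near 667 nm with spot signal-to-noise.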 The conditions noted are these: INHBA, higher = more signal.

Dickkopf-related protein 1 (Homo sapiens), sequence (O94907 whole entry, looked up): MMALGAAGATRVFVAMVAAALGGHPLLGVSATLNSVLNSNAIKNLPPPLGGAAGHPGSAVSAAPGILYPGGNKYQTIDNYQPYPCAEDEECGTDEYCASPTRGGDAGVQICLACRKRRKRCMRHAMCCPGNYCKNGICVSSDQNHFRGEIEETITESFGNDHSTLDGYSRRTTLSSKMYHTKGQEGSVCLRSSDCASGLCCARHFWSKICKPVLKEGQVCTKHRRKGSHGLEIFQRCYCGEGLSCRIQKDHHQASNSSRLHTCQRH
Follistatin-related protein 3 (Homo sapiens), sequence (O95633 whole entry, looked up): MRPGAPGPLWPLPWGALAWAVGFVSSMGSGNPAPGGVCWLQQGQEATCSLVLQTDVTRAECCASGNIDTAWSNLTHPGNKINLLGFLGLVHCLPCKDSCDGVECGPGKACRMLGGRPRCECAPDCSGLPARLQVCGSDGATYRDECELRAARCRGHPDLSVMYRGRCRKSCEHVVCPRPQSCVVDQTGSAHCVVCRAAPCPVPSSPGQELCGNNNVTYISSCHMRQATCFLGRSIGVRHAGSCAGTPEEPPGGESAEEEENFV
Epidermal growth factor receptor (Homo sapiens), sequence (P00533 whole entry, looked up): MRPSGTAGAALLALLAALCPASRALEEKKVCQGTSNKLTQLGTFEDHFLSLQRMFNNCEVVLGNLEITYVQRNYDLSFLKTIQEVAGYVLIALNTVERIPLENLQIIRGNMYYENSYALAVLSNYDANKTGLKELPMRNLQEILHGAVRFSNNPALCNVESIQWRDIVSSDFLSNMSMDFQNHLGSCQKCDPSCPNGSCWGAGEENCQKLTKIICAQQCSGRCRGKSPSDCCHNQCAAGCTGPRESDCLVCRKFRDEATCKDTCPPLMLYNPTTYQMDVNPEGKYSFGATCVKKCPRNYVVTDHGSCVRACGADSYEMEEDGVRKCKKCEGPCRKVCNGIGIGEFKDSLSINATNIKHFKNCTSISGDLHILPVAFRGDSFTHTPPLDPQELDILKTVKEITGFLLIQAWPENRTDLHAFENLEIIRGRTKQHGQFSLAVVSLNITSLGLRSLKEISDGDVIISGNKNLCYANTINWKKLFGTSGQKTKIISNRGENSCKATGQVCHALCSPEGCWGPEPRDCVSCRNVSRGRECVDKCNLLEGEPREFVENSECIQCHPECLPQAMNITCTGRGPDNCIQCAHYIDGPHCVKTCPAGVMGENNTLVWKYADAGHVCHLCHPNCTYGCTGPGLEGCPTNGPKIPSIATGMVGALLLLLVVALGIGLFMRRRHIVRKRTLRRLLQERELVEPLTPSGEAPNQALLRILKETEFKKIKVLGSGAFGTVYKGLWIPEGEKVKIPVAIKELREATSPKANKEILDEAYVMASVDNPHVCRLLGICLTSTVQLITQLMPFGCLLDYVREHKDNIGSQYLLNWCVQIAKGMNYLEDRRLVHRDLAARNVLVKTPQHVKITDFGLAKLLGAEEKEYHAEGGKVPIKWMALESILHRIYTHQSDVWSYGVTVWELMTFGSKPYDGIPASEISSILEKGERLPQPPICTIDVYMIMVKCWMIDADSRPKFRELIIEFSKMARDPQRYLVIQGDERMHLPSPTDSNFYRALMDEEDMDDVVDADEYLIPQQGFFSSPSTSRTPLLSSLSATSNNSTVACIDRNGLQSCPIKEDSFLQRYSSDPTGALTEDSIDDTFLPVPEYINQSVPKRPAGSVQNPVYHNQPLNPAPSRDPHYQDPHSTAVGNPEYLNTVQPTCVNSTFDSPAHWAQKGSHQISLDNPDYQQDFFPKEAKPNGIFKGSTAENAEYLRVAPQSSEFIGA

With `CCOC(=O)C[C@H]1[C@H](OC(=O)c2cc3ccccc3oc2=O)[C@@H](NC(=O)C2CCCCC2)c2cc(OCCCO)ccc2N1C(=O)c1ccccc1`, the composite z-score was 0.784 in assay [1]; -0.23 in [2]; -0.377 in assay [3]; 0.995 in [5]; 0.692 in assay [6]; 0.593 in assay [7]. Besides, the composite z-score was determined as 0.708 in [8], 0.5 in assay [9] and 0.707 in assay [10]. The z-score in [4] is -1.45 (inactive).
As for `COCCOC(=O)N1C(=O)[C@@]2(c3cc(C#CC4(O)CCCCCC4)ccc31)[C@H](c1ccc(O)cc1)N1[C@H](c3ccccc3)[C@H](c3ccccc3)OC(=O)[C@H]1[C@@H]2C(=O)Nc1nc2ccccc2s1`, the composite z-score turned out to be 0.483 in [1]; 1.17 in [2]; 0.784 in assay [3]; 1.35 in assay [5]; 1.31 in [6]; 0.487 in assay [7]. For the same molecule, the results for the composite z-score in assay [8], in assay [9] and in [10] were 1.38, 0.857 and 1.33, respectively. For the same molecule, the z-score in assay [4] is -0.54 (inactive).
`OC([C@@H]1CC(c2ccccc2)=NO1)[C@H]1CC(c2ccccc2)=NO1` (stereo not given in full): the composite z-score in assay [1] was -0.345; in [2], -0.29; in assay [3] it was -0.136; in assay [5], 0.0725; in [6], -0.453; in [7], -0.29. For the same molecule, the composite z-score is 0.031 in assay [8], 0.446 in assay [9] and 0.672 in assay [10]. Also, in [4], the z-score is -0.247 (inactive).
As for `CC(C)(C)OC(=O)CC[C@@]1(C(=O)NCCN2CCOCC2)N=C(c2ccc(OCCCO)cc2)O[C@@H]1c1ccccc1N=[N+]=[N-]`, the composite z-score is 0.739 in assay [1]; 1.04 in [2]; 1.21 in [3]; 1.1 in assay [5]; 0.0778 in [6]; 0.0224 in [7]. The composite z-score in [8] was found to be 1.06; in [9], 0.0741; in assay [10], 1.24. Moreover, the z-score in assay [4] is -0.744 (inactive).
For `NC(=O)[C@@H]1[C@H]2C(=O)O[C@H](c3ccccc3)[C@H](c3ccccc3)N2[C@H](c2ccc(O)cc2)[C@@]12C(=O)Nc1ccc(C#CC3(O)CCCCCC3)cc12`, the composite z-score is 0.61 in assay [1]; -0.127 in [2]; 0.523 in assay [3]; -0.177 in assay [5]; -1.05 in assay [6]; -0.497 in assay [7]. Moreover, the composite z-score in assay [8] was -0.846; in [9], -0.193; in assay [10] it was -0.257. For the same molecule, the z-score in assay [4] was 0.0171 (inactive).
In the case of `COCCOC(=O)N1C(=O)[C@@]2(c3cc(C#CC4=CCCCC4)ccc31)[C@H](C(=O)Nc1nc3ccccc3s1)[C@H]1C(=O)O[C@H](c3ccccc3)[C@H](c3ccccc3)N1[C@@H]2c1ccc(OCCO)cc1`, the composite z-score in assay [1] was 0.687; in assay [2], -0.0057; in [3], 0.235; in assay [5], 0.945; in [6] it was 1.21; in [7], 0.36. The composite z-score in assay [8] is 0.908; in assay [9] it was 0.495; in assay [10] it was 0.91. Moreover, the z-score in [4] is 0.000305 (inactive).
Regarding `C=C(/C(=C/C[C@@H](OC(C)=O)c1ccc(OCCO)cc1)c1cnc2ccccc2c1)C(C)C`, the composite z-score in [1] was 1.2; in assay [2] it was -0.229; in assay [3], 0.0459; in [5], 0.528; in assay [6], -0.0912; in [7] it was -0.103. Further, the composite z-score came to 0.77 in [8], 0.218 in assay [9] and 1.5 in assay [10]. For the same molecule, the z-score in assay [4] was -0.837 (inactive).
As for `COCCOC(=O)N1C(=O)[C@@]2(c3cc(C#CCNC(N)=O)ccc31)[C@H](C(=O)NC[C@H](O)c1ccccc1)[C@H]1C(=O)O[C@H](c3ccccc3)[C@H](c3ccccc3)N1[C@@H]2c1ccccc1OCCO`, the composite z-score was 1.5 in [1]; -0.547 in assay [2]; 0.218 in assay [3]; 1.04 in [5]; 0.628 in assay [6]; 0.366 in assay [7]. In addition, the composite z-score amounted to 1.01 in assay [8], 0.711 in assay [9] and 1.05 in [10]. Besides, the z-score in assay [4] is -0.0247 (inactive).
`COc1cc2c(cc1OC)CN(C(=O)[C@H]1[C@@H]3C(=O)O[C@@H](c4ccccc4)[C@@H](c4ccccc4)N3[C@@H](c3ccc(O)cc3)[C@]13C(=O)Nc1ccc(C#CCNC(N)=O)cc13)CC2`: the composite z-score in assay [1] was 1.11; in [2], -0.0741; in assay [3], 0.0306; in assay [5] it was 1.11; in [6] it was -0.294; in assay [7], -0.0357. Also, the composite z-score is 0.903 in assay [8], 0.596 in assay [9] and 0.544 in assay [10]. Further, the z-score in assay [4] was -0.996 (inactive).
Take `CCc1oc(CC[C@@H](CO)NC(=O)NCCn2cc(C3(O)CCCCC3)nn2)c(C(=O)OC)c1C(=O)OC`: the composite z-score in [1] was 0.832; in assay [2], -0.0378; in assay [3] it was -0.402; in [5], 1.13; in assay [6] it was 0.972; in assay [7], 0.717. In addition, the values for the composite z-score in assay [8], in [9] and in [10] were 1.33, 0.887 and 0.289, respectively. The z-score in assay [4] is -0.0596 (inactive).
On to `COC(=O)c1c(CC[C@@H](CO)NC(=O)N[C@@H](C)Cn2cc(C3(O)CCCCC3)nn2)oc(C(C)=O)c1C(=O)OC`, for which the composite z-score in assay [1] was 1.35; in assay [2], -0.0465; in assay [3] it was -0.481; in [5] it was 1.2; in [6], 1.25; in assay [7], 0.763. In addition, the figures for the composite z-score in [8], in [9] and in assay [10] were 1.27, 0.892 and -0.216, respectively. Further, in assay [4], the z-score was -2.26 (inactive).
Turning to `COCCOC(=O)N1C(=O)[C@@]2(c3cc(C#CCCO)ccc31)[C@H](c1ccc(OCCO)cc1)N1[C@H](c3ccccc3)[C@H](c3ccccc3)OC(=O)[C@H]1[C@@H]2C(=O)N1CCN(c2ncccn2)CC1`, the composite z-score in assay [1] was 0.732; in assay [2], -0.104; in assay [3], 0.27; in assay [5] it was 1.03; in [6] it was 1.31; in assay [7] it was 0.629. The composite z-score in assay [8] was 1.39; in assay [9] it was 0.783; in assay [10] it was 0.845. Further, in assay [4], the z-score was 0.319 (inactive).
In the case of `CC(C)N1C(=O)[C@@]2(Cc3ccccc31)c1ccccc1C(=O)N(C1CCCCC1)[C@H]2c1ccc(CO)cc1`, the composite z-score in [1] was 1.15; in assay [2], -0.307; in assay [3], -0.194; in assay [5] it was 0.206; in assay [6] it was 0.856; in assay [7], 0.507. The figures for the composite z-score in assay [8], in assay [9] and in [10] were 1.17, 0.788 and 0.899, respectively. Also, the z-score in [4] is 0.0789 (inactive).

The values are drawn from PubChem BioAssay.
